Screening data deposited in PubChem by National Center for Advancing Translational Sciences (NCATS).
Most compounds without a hit are left out; they make up all but 1.2% or so of the library.
USP2a block = qHTS Assay for Inhibitors of Ubiquitin-specific Protease USP2a Using CHOP2 as the Reporter | Ubiquitin carboxyl-terminal hydrolase 2 (Homo sapiens), O75604 | USP2 core, Ub-CHOP2 coupled fluorogenic reporter, 485/531 | Potency, µM (top dose mostly 38.3 µM), usual class: inhibitors | 330,000 tested, 0.01% active | AID 463254, 2010
Target sequence (O75604 whole entry, looked up): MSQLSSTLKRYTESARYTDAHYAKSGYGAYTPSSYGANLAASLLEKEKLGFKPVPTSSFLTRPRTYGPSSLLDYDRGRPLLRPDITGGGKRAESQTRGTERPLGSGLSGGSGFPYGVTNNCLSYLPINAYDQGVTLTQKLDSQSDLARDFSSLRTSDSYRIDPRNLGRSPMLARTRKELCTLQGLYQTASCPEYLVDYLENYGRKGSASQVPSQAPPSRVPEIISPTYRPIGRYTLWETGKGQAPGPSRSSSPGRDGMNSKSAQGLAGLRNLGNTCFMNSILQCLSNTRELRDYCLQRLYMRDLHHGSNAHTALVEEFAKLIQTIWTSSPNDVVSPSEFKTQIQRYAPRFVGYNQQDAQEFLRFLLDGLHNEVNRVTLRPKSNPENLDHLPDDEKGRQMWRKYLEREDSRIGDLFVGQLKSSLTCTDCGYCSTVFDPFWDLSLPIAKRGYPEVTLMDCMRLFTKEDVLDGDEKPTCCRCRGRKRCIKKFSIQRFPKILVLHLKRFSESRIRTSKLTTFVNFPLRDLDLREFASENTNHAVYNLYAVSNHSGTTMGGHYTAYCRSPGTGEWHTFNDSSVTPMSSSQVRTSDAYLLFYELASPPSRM
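Cell-free coupled assay: 10nM USP2 core preincubated 30min RT with compound in Tris-HCl pH 8.0/CaCl2/CHAPS buffer, then 25nM Ub-CHOP2 and 25nM reporter substrate; fluorescence (Ex 485/Em 531) read after 60min RT, normalized to NEM inhibition, concentration-response curves fitted.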
uPA surface inh = qHTS for Inhibitors of Cell Surface uPA Generation; cell surface uPA generation assay, qHTS; Potency, µM (highest dose often 38.3 µM), hits mostly inhibitors; 330,000 tested, 0.31% active; AID 540303, 2011; active means well fitted inhibition curve with a large enough effect; inconclusive means small, poorly fitted or top-dose-only effect; inactive means no such curve, though single readings can be large or run the other way; tested in mouse RAW 264.7 cells; further: nearly all actives have a fitted effect of over 55% in size
L3MBTL1 inh = qHTS Assay for the Inhibitors of L3MBTL1 | Potency, µM (top dose mostly 57.1 µM), hits mostly inhibitors | 230,000 tested, 0.66% active | Lethal(3)malignant brain tumor-like protein 1 (Homo sapiens), Q9Y468 | AlphaScreen L3MBTL1–H3K9me1 peptide binding | AID 485360, 2010; further: nearly all actives have a fitted effect of over 60% in size
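Displacement of a biotinylated histone H3(1-15) peptide monomethylated at Lys9 (75 nM) from L3MBTL1 (50 nM) was measured by AlphaScreen after a 30 min room-temperature compound incubation; cefsulodin titration served as intraplate control.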
Eya2 inh = qHTS Assay for Inhibitors of the Phosphatase Activity of Eya2. Protein phosphatase EYA2 (Homo sapiens), O00167. 330,000 tested, 0.006% active. Potency, µM (highest dose often 76.9 µM), actives largely listed as inhibitors. recombinant Eya2, OMFP fluorescence dephosphorylation (OMFP is methylfluorescein phosphate)
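Eya2 protein (added as 0.2 uM solution) was preincubated with compound for 10 min at ambient temperature in 50 mM HEPES pH 7.5, 50 mM NaCl, 5 uM MgCl2, 0.05% BSA, 1 mM DTT. OMFP (added at 50 uM) then reacted 10 min; fluorescence read at 485/525 nm.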
CtBP-E1A inh = qHTS Assay for Inhibitors of the CtBP/E1A Interaction; AlphaScreen GST-E1A/His-CtBP binding, 1536-well; stronger effect = lower value; activity change, % (test concentration not listed); 340,000 tested, 0.49% active; in the data active means activity change below about -65%; inconclusive means mostly about -30% to -63%
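Protein mix (5X: 125 nM each GST-E1A, His-CtBP) was incubated with pinned compound 2 h at 37 deg C in dark, in 50 mM Tris pH 8.0 buffer with 300 mM NaCl. Glutathione donor and nickel acceptor beads followed; AlphaScreen signal read after 1 h.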
Six1-Eya2 blk = qHTS Assay for Inhibitors of the Six1/Eya2 Interaction. AlphaScreen GST-Six1/His-Eya2 binding, biochemical; stronger effect = lower value. activity change, % (test concentration not listed). 360,000 tested, 0.56% active; in the data active means activity change below about -65%; inconclusive means mostly about -30% to -63%
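Homogeneous AlphaScreen proximity assay pairing GST-Six1 with His-tagged Eya2 (added as 5X mix: 250 nM and 500 nM) in 50 mM Tris pH 8.0, 300 mM NaCl, 1 mM TCEP. Glutathione donor and nickel acceptor beads; 1 h, 37 °C, dark.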
A number is an active result; i = inactive; ? = inconclusive; nt = not tested or not shown; [ ] = dose if it differs, or a comment. Unless noted, the call rests on the fitted dose curve; in most records, active means well fitted curve in the direction sought with a large enough effect; inconclusive means small, poorly fitted or top-dose-only effect, or another doubt; inactive means no such curve, though single readings can be large; an effect the other way counts as inactive or inconclusive.

SMILES	USP2a block	uPA surface inh	L3MBTL1 inh	Eya2 inh	CtBP-E1A inh	Six1-Eya2 blk
COc1cccc(C#Cc2ccc3c(c2)O[C@H](CN(C)C)[C@@H](C)CN([C@@H](C)CO)S3(=O)=O)c1	nt	nt	nt	nt	i	i
COc1ccc(-n2sc3ccc(F)cc3c2=O)cc1	i	10µM	i	i	i	i
COc1cc([N+](=O)[O-])cc(/C=N/NC(=O)Cn2nc(C)cc2C)c1O	i	?	?	i	?	-91
CCN1C(=O)c2ccccc2Sc2ccc(C(=O)NCCCN3CCOCC3)cc21	i	i	nt	i	i	i
COc1ccc(-c2ccc3c(c2)S(=O)(=O)c2cccc(C(=O)N4CCN(C5CCCCC5)CC4)c2C3=O)cc1OC	i	3.2µM	i	i	i	i
Cc1ccc(-c2nn(-c3ccccc3)cc2C(=O)O)o1	?	nt	2.8µM	i	nt	nt
NC(=S)NN=Cc1c[nH]c2nccnc12	nt	nt	nt	nt	i	-66
COc1ccc(C(=O)NC(=S)NNC(=O)c2ccc3ccccc3n2)cc1	i	i	?	i	-82	-86
COc1ccc(/C=C2\CCc3c2nc2ccccc2c3C(=O)O)cc1OC	i	3.5µM	?	i	nt	?
Cc1cc(C(=O)NCC(=O)Nc2ccc(F)c(F)c2)c(C)o1	i	i	i	i	i	i
Cc1ccccc1NC(=O)CCC(=O)N/N=C/c1cc([N+](=O)[O-])ccc1O	i	i	?	i	-88	-79
COc1ccc(CCNC(=O)Cc2ccc(NC3=NC4CS(=O)(=O)CC4S3)cc2)c(OC)c1 (centres undefined)	i	i	i	i	i	i
Cc1cccc(N(CC(=O)NC(C)(C)C)C(=O)CNC(=O)c2cccs2)c1C	i	i	nt	i	i	i
COc1ccc(NC(=O)CN2CCN(c3nc(-c4ccc(F)cc4)cs3)CC2)c(OC)c1	i	i	i	i	i	i
CC1=C(C#N)C(=O)NC(=O)/C1=C\c1ccc(-c2ccc(C)cc2[N+](=O)[O-])o1	i	i	25µM	i	i	i
O=C(O)c1cc(Nc2cc(Cl)c3nonc3c2[N+](=O)[O-])ccc1O	i	i	nt	i	nt	-79
COCCCNC(=O)/C(C#N)=C/c1c(N2CCN(C)CC2)nc2c(C)cccn2c1=O	i	i	nt	i	i	i
O=C1CCC(=O)N1c1ccc(-c2nc3sc4c(c3c(=O)o2)CCC4)cc1	i	i	i	i	i	i
O=C(Nc1cccc2c1CCCC2)c1cc(C2CCCCN2C(=O)CCCc2ccccc2)on1 (centres undefined)	nt	nt	nt	nt	i	i
O=C(CN1CC(=O)Oc2ccccc21)OCC(=O)c1cccc(Br)c1	i	i	i	i	?	-82
Cc1cc(C(=O)c2ccccc2)cc(C)c1O	nt	i	nt	nt	i	-86
O=C(COC(=O)/C=C/c1ccccc1Cl)NC(=O)NCc1ccccc1	i	i	i	i	i	i
CN1CCN(c2ccc([N+](=O)[O-])cc2/C=N/NC(=O)c2ccc(F)cc2)CC1	i	i	nt	i	i	i
COCCCNC(=S)N/N=C/c1cccc(OC)c1O	i	i	i	i	-92	-90
COc1ccccc1CNC(=O)C1CCN(S(=O)(=O)c2ccc3nc4c(c(C(=O)O)c3c2)CCCC4)CC1	i	i	nt	i	?	?
SMILES	USP2a block	uPA surface inh	L3MBTL1 inh	Eya2 inh	CtBP-E1A inh	Six1-Eya2 blk
O=c1c(-c2ccc(O)cc2)coc2cc(OC3OC(CO)C(O)C(O)C3O)cc(O)c12 (centres undefined)	i	4.5µM	i	i	i	i
C=CCNc1nc(-c2ccccn2)nnc1-c1ccccc1	i	i	nt	i	-92	-92
O=C(CN1CCOCC1)N/N=C/c1c(O)ccc2ccccc12	i	i	i	i	-93	-95
CCCc1ccc(-c2cc(C(=O)N3CCN(c4ccccn4)CC3)c3ccccc3n2)cc1	i	7.1µM	nt	i	i	i
CSC1=N/C(=C\c2ccc(C)o2)C(=O)S1	i	i	28µM	i[15.4 µM]	i	i
COc1ccc(C[C@H](N)C(=O)N[C@H]2[C@@H](O)[C@H](n3cnc4c(N(C)C)ncnc43)O[C@@H]2CO)cc1	i	1µM	i	i	i	i
Cc1cc(=O)[nH]c(NN=Cc2c(Cl)cccc2Cl)n1	nt	i	nt	nt	i	i
Cc1ccc(/C=N/NC(=O)CSc2nc3ccccc3s2)o1	i	i	i	i	i	i
Cc1ccc(C(=O)N/C(=C\c2ccco2)C(=O)NCCCn2ccnc2)cc1C	i	i	?	i	i	-81
CCN(Cc1nc2ccccc2c(=O)[nH]1)Cc1nc2cc(OC)c(OC)cc2c(=O)[nH]1	i	i	i	i	i	i
Oc1ccc(COC2CCCC2)c2cccnc12	i	nt	20µM	i	nt	nt
CCOc1ccc(S(=O)(=O)NC(Cc2cnc[nH]2)C(=O)O)cc1 (centres undefined)	i	i	i	i	i	i
CCCCCCCCCCCCCCCC[N+](C)(C)CCN(Cc1ccc(OC)cc1)c1ncccn1	10µM	?	i	?	i	i
CCCCCCNC(=O)O[C@H]1C[C@@H]2C(=O)N(c3ccccc3)C(=O)[C@@H]2[C@@H]2CN(S(=O)(=O)c3ccc(C)cc3)C[C@]12O	nt	nt	nt	nt	i	i
CCOC(=O)C1(CCOC)CCN(Cc2ccc(C3CCCCO3)s2)CC1 (centres undefined)	i	i	i	i	i	i
CCOC(=O)[C@]12CCCC=C1N(CCc1ccc(OC)c(OC)c1)C(=O)[C@H](CC(=O)N1CCSCC1)C2	nt	nt	nt	nt	i	i
COc1cc(OC)c(NC(C)C(=O)N2CCCC2)cc1Cl (centres undefined)	i	i	i	i	i	i
Cc1cc(=O)[nH]c(N/N=C/c2ccc(-c3ccc(F)cc3)o2)n1	i	i	nt	i	-82	-85
COc1ccc(/C=N/Nc2nncn2N)cc1Br	?	i	?	i	?	-74.9
COc1ccc(-c2csc(N(CCCN(C)C)C(=O)c3ccccc3Cl)n2)cc1	nt	i	nt	nt	?	?
O=C1C(=Cc2cn(-c3ccccc3)nc2-c2ccc(OCc3ccccc3)cc2)SC(=S)N1CCS(=O)(=O)O	nt	nt	nt	nt	i	-74
CCOc1ccccc1NC(=O)CSc1ccc2nnc(-c3cccnc3)n2n1	i	i	i	i	-85	-79
COc1ccc(N(CC(=O)Nc2cccc(C)c2C)S(=O)(=O)c2c(C)n[nH]c2C)cc1	i	nt	i	i	-66	?
c1nc2n(n1)C1=C(CCCC1)C1(CCCCC1)N2	i	i	i	i	i	i
COc1ccccc1CNC(=O)C(=O)NCC1OCCCN1S(=O)(=O)c1cccs1 (centres undefined)	i	i	nt	i	i	i
